Measurements from PubChem BioAssay.
Calls of active or inactive are those of the source.

Key:
[1] = tested on: PRMT1 (protein arginine N-methyltransferase 1); assay: small molecules binding arginine methyltransferase PRMT1 – biochemical, small-molecule microarray, 635 nm fluorescence, primary screen (AID 1088); details: higher = more signal;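 further: binding of Prmt1 protein to compounds spotted on small-molecule microarray slides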
[2] = growth effects on S. cerevisiae YJM789 – YJM789 clinical isolate, OD600, 24 h, basal, primary screen (AID 1089); details: higher = more signal, called active from +8 up or from −8 down;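 further: growth of clinical yeast isolate S. cerevisiae YJM 789 seeded 1000 cells per well; test concentration not given here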
[3] = S. pombe growth modifiers, basal conditions – strain 972, OD600, 24 h, no modulator, primary screen (AID 1090);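 further: basal condition with compound alone and no growth modifier present; test concentration not given here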; details: S. pombe 972 growth, higher = more signal, called active from +8 up or from −8 down
[4] = budding yeast growth modifiers under rapamycin – strain BY4716, OD600, 96 h, primary screen (AID 1091); further: test concentration not given here; details: S. cerevisiae BY4716 + rapamycin, higher = more signal, called active from +8 up or from −8 down
[5] = molecular target: Torsin-1A-interacting protein 2 (Homo sapiens) (UniProt Q8NFQ8); assay: small molecules binding lysate-expressed LULL1 – cell lysate, human LULL1 lysate, 635/667 nm fluorescence, primary screen (AID 1092); details: small-molecule microarray, hLULL1 lysate binding, 635 nm fluorescence; higher = more signal;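 further: probe is lysate of COS7 cells overexpressing human LULL1; score merges per-feature 667 nm fluorescence with signal-to-noise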
[6] = optical density change of DRC41 E. coli – strain DRC41, OD650, 24 h, E. coli filamentation project, primary screen (AID 1093);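 further: MC1000 strain lacking acrAB efflux and sulA so SOS filamentation is blocked; test concentration not given here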; details: E. coli DRC41 growth, higher = more signal, called active from +8 up or from −8 down
[7] = probe aLefty2 binding to arrayed compounds – biochemical, biotinylated probe, 635/667 nm fluorescence, primary screen (AID 1094); details: small-molecule microarray, higher = more signal;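 further: score merges spot fluorescence near 667 nm with spot signal-to-noise ratio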
[8] = tested on: Noggin (protein binding on small-molecule microarray); assay: small molecules binding Noggin protein – biochemical, 635/667 nm fluorescence, primary screen (AID 1095); details: 635 nm fluorescence, higher = more signal;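 further: score merges 667 nm feature fluorescence with signal to noise over triplicate slides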
[9] = molecular target: Neurogenic locus notch homolog protein 3 (Homo sapiens) (UniProt Q9UM47); assay: small molecules binding NOTCH3 protein – biochemical, 635/667 nm fluorescence, primary screen (AID 1096); details: small-molecule microarray, 635 nm fluorescence, higher = more signal
[10] = probe aEGFR binding to arrayed compounds – biochemical, biotinylated probe, 635/667 nm fluorescence, primary screen (AID 1097); details: small-molecule microarray, higher = more signal;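 further: probe is a biotinylated anti-EGFR antibody binding compounds printed on slides; score combines fluorescence near 667 nm and signal to noise of each spot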
[11] = tested on: Plasmodium falciparum Sir2 (PF13_0152, Sir2A); assay: Plasmodium falciparum Sir2A binding compounds – biochemical, small-molecule microarray, 635 nm fluorescence, primary screen (AID 1098); details: fluorescence 635 nm, higher = more signal;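 further: score merges spot fluorescence intensity with its signal-to-noise ratio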
[12] = probe aDKK1 binding to arrayed compounds – biochemical, biotinylated probe, 635/667 nm fluorescence, primary screen (AID 1099); details: small-molecule microarray, higher = more signal;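 further: score merges 667nm spot fluorescence with signal to noise across triplicate slides; reference of the scale not given here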
[13] = probe aCHRDL2 binding to arrayed compounds – biochemical, biotinylated probe, 635/667 nm fluorescence, primary screen (AID 1100); details: small-molecule microarray, higher = more signal
[14] = change in splice reporter luminescence, either direction, cell-based, HEK293, spliceosome inhibition project, primary screen (AID 1101); details: HEK293 splicing luciferase reporter, 24 h, higher = more signal, called active from +8 up or from −8 down;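 further: HEK293 cells carrying a splicing-competent luciferase reporter gene; test concentration not given here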
[15] = molecular target: Fibroblast growth factor 10 (Homo sapiens) (UniProt O15520); assay: compounds binding fibroblast growth factor 10 – biochemical, small-molecule microarray, 635 nm fluorescence, primary screen (AID 1102); details: FGF10 binding, fluorescence 635 nm, higher = more signal
[16] = tested on: glycogen synthase kinase-3 (GSK3A per assay name; protocol says GSK3B); assay: compounds binding glycogen synthase kinase-3 – biochemical, small-molecule microarray, 635 nm fluorescence, GSK3A, primary screen (AID 1103); details: fluorescence 635 nm, higher = more signal; further: the record names both GSK3A and GSK3B
[17] = molecular target: Epidermal growth factor receptor (Homo sapiens) (UniProt P00533); assay: compounds binding epidermal growth factor receptor – biochemical, small-molecule microarray, 635 nm fluorescence, primary screen (AID 1104); details: EGFR binding, higher = more signal;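 further: score merges 667 nm emission intensity with spot signal to noise over triplicate slides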
[18] = molecular target: Follistatin-related protein 3 (Homo sapiens) (UniProt O95633); assay: compounds binding follistatin-related protein 3 – biochemical, small-molecule microarray, 635 nm fluorescence, primary screen (AID 1105); details: FSTL3 binding, higher = more signal;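 further: score merges emission near 667 nm and signal to noise per printed spot across three slides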
[19] = molecular target: Dickkopf-related protein 1 (Homo sapiens) (UniProt O94907); assay: small molecules binding DKK1 protein – biochemical, small-molecule microarray, 635 nm fluorescence scan, primary screen (AID 1106); details: higher = more signal;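 further: score merges emission near 667 nm with signal to noise over three replicate slides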
[20] = tested on: Inhibin beta A chain (activin A); assay: small molecules binding activin A – biochemical, small-molecule microarray, 635 nm fluorescence scan, primary screen (AID 1107); details: INHBA, higher = more signal;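 further: mouse activin A protein probed at 4.33 µg/mL on printed slides; score merges bound-protein fluorescence near 667 nm with spot signal-to-noise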

Chain of Follistatin-related protein 3 (Homo sapiens) (O95633 whole entry, looked up): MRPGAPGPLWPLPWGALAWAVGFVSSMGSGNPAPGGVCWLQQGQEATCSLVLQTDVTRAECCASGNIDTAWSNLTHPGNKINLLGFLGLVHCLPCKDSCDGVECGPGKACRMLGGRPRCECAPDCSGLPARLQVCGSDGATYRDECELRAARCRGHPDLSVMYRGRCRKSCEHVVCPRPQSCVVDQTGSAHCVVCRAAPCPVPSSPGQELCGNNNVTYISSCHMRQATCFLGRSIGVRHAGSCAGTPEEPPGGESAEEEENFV
Chain of Epidermal growth factor receptor (Homo sapiens) (P00533 whole entry, looked up): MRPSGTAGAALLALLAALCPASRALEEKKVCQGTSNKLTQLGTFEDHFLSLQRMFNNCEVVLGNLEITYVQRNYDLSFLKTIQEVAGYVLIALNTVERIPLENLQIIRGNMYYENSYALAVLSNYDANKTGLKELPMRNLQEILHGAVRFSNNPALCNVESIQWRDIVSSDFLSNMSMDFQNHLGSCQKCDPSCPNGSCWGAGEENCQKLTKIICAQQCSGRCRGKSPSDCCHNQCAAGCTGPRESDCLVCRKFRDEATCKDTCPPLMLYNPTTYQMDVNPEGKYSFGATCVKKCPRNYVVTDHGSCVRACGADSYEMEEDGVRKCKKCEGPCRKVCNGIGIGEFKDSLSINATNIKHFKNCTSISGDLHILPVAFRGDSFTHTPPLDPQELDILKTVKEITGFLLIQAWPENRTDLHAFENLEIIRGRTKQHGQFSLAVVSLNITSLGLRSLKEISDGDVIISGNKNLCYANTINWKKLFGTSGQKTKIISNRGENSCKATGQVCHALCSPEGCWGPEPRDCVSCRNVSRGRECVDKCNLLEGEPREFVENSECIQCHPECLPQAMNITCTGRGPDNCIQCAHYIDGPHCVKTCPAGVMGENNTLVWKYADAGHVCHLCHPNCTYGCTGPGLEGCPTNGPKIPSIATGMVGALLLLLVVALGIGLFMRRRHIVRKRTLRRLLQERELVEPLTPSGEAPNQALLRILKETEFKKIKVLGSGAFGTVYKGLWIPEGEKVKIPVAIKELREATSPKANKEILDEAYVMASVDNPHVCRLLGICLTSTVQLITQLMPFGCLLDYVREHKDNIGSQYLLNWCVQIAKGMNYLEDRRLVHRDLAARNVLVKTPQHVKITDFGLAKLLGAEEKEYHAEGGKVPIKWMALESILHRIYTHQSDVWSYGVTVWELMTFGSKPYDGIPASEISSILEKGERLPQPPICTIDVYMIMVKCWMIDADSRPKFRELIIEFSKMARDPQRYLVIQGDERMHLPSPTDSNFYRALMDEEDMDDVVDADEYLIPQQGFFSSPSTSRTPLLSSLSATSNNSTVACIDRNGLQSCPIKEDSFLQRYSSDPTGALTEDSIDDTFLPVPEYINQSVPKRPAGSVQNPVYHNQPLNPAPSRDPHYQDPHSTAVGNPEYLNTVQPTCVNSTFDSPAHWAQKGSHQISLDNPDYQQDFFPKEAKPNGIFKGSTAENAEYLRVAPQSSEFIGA
Chain of Neurogenic locus notch homolog protein 3 (Homo sapiens) (Q9UM47 whole entry, looked up): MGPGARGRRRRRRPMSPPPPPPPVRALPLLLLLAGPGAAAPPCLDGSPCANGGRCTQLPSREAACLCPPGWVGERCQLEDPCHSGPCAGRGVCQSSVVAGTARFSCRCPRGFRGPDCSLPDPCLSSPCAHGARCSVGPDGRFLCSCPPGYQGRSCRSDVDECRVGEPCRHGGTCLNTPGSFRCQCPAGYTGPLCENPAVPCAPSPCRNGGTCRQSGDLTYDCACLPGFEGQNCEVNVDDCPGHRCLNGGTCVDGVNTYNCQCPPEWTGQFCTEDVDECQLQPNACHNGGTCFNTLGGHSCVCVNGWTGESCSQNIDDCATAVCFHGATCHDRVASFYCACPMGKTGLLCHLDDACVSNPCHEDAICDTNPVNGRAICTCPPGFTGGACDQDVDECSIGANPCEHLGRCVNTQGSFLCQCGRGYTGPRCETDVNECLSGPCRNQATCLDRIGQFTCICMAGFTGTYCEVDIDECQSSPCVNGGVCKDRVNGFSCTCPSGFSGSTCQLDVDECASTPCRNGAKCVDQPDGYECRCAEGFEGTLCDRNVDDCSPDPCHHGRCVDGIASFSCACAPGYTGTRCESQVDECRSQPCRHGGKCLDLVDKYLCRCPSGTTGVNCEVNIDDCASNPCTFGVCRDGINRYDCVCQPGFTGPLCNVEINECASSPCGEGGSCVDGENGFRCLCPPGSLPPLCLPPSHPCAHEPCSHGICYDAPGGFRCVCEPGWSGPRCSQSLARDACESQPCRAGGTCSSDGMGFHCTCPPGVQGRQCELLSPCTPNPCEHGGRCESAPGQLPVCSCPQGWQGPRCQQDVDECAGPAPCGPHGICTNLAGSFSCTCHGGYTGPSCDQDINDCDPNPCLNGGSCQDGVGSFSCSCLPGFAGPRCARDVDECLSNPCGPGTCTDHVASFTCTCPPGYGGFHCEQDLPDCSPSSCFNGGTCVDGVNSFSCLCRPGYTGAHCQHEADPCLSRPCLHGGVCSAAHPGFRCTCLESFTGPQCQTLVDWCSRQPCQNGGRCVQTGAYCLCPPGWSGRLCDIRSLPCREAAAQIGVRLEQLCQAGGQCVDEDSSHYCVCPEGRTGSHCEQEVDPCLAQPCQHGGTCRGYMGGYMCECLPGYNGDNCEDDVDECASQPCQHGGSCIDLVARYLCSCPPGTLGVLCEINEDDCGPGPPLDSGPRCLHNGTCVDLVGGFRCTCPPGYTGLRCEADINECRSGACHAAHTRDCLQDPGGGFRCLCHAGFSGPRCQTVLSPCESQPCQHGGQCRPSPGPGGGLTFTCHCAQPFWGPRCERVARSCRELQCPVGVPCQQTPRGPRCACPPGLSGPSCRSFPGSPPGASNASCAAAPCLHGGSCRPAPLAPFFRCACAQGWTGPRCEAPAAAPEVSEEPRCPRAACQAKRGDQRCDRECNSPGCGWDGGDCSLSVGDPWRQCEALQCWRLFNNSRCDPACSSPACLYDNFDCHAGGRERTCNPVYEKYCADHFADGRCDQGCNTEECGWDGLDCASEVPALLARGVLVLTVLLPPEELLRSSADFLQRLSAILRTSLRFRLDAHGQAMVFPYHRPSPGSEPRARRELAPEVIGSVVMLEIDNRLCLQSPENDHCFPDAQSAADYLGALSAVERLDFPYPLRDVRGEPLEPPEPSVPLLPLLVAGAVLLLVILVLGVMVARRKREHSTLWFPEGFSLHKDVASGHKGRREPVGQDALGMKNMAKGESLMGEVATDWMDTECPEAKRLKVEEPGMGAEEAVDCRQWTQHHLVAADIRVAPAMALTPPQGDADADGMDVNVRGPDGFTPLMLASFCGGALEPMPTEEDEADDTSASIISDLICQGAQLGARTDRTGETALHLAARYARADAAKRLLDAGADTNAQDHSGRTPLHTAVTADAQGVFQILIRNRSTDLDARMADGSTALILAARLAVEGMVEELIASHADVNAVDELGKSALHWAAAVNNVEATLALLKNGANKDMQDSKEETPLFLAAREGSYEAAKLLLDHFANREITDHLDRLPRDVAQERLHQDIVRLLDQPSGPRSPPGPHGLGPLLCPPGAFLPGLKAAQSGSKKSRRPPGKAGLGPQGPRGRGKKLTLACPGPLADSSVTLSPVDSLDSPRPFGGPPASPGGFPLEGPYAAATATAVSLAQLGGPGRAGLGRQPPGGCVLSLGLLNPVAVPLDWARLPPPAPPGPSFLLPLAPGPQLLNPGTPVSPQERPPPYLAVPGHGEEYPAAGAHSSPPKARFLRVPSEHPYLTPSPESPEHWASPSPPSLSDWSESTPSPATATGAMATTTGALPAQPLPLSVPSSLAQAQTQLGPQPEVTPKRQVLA
Chain of Fibroblast growth factor 10 (Homo sapiens) (O15520 whole entry, looked up): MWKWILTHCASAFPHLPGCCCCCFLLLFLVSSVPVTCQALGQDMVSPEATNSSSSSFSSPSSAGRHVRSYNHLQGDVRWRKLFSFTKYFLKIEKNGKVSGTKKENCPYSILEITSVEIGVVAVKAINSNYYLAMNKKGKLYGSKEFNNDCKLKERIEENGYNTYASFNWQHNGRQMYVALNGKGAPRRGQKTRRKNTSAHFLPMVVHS
Chain of Torsin-1A-interacting protein 2 (Homo sapiens) (Q8NFQ8 whole entry, looked up): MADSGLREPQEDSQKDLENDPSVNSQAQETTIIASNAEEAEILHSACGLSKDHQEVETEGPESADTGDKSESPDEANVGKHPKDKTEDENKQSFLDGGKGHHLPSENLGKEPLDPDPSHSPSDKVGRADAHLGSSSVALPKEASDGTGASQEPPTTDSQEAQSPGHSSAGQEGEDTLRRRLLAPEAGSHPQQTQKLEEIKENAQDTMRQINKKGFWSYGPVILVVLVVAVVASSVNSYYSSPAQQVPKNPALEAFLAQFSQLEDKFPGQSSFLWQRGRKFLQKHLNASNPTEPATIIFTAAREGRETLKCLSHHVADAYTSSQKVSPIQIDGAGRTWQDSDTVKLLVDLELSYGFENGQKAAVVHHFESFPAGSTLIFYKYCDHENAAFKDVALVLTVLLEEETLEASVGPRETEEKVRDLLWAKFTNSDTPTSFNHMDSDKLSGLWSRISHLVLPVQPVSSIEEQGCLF
Chain of Dickkopf-related protein 1 (Homo sapiens) (O94907 whole entry, looked up): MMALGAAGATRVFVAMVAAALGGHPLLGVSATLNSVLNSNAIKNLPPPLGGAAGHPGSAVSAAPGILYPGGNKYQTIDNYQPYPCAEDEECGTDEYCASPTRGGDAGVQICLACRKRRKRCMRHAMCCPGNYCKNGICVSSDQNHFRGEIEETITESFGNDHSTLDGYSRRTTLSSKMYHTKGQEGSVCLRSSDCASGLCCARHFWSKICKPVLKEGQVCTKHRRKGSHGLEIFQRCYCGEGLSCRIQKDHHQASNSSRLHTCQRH

SMILES | composite z-score [1] | z-score [2] | z-score [3] | z-score [4] | composite z-score [5] | z-score [6] | composite z-score [7] | composite z-score [8] | composite z-score [9] | composite z-score [10] | composite z-score [11] | composite z-score [12] | composite z-score [13] | z-score [14] | composite z-score [15] | composite z-score [16] | composite z-score [17] | composite z-score [18] | composite z-score [19] | composite z-score [20]
CCCC=C(CCC)[C@@H](NS(=O)(=O)c1cccc2cccnc12)c1ccc(C(=O)OC)cc1 | 0.763 | 0.797 (inactive) | -0.271 (inactive) | 0.823 (inactive) | 0.472 | -0.376 (inactive) | 0.679 | 2.03 | 0.542 | 1.35 | 0.817 | 2.53 | 1.46 | -0.355 (inactive) | 1.58 | 0.0656 | 1.8 | 1.24 | 0.726 | 0.948
C=CCOC(=O)[C@@H]1[C@H]2C(=O)O[C@H](c3ccccc3)[C@H](c3ccccc3)N2[C@H](c2ccc(OCCOC(=O)[C@H]3C[C@H]4C(=O)N[C@@H](Cc5ccccc5)C(=O)N4[C@H]3c3cccc(OCCO)c3)cc2)[C@@]12C(=O)Nc1ccc(I)cc12 | 1.53 | 2.59 (inactive) | -2.26 (inactive) | 0.874 (inactive) | 1.93 | -1.07 (inactive) | -0.193 | 1.59 | 1.03 | 0.276 | 0.921 | 0.141 | -0.0432 | -0.316 (inactive) | 1.24 | 1.32 | 1.01 | 1.14 | 1.13 | 0.967
CC(C)(C)OC(=O)CC[C@]1(C(=O)N2CCCCC2)N=C(c2ccc(OCCCO)cc2)O[C@H]1c1ccccc1CN=[N+]=[N-] | 1.54 | -4.42 (inactive) | -0.736 (inactive) | -0.279 (inactive) | 3.67 | 2.1 (inactive) | 0.694 | 0.743 | 1.05 | 0.314 | 1.68 | 0.978 | 0.92 | -3.65 (inactive) | 1.42 | 1.3 | 0.604 | 1.41 | 0.414 | 1.21
CCCC[C@@H](O)C1=C(COc2ccccc2)Cn2c(=O)n(-c3ccccc3)c(=O)n2[C@H]1CO | 0.0063 | -2.31 (inactive) | -1.82 (inactive) | -1.17 (inactive) | 0.94 | 1.87 (inactive) | -0.285 | -0.376 | -0.88 | -0.229 | -0.229 | -0.396 | -0.444 | -2.11 (inactive) | 0.217 | 0.106 | 0.111 | -0.423 | -0.0681 | 0.606
CC(C)CNC(=O)[C@@]1(c2ccc([N+](=O)[O-])cc2)CC(=O)N(C(C)C)[C@@H]1c1ccc(CO)cc1 | 0.808 | -0.655 (inactive) | -0.182 (inactive) | -0.812 (inactive) | 2.03 | 0.738 (inactive) | -0.147 | -0.641 | -0.143 | -0.13 | 0.832 | -0.258 | 1.08 | -0.372 (inactive) | -1 | -1.02 | -0.362 | -0.129 | -1.59 | 0.07
COC(=O)[C@@]1(Cc2ccc(F)cc2)[C@H]2c3cc(C(=O)N(C)C)n(CCSCCO)c3C[C@H]2CN1C(=O)c1ccccc1 | 0.0793 | 0.125 (inactive) | 0.642 (inactive) | -0.0109 (inactive) | 2.72 | 0.162 (inactive) | 0.0126 | -0.443 | 0.229 | -0.162 | 0.74 | 0.983 | 1.02 | -1.22 (inactive) | 0.438 | 0.266 | 0.168 | 0.322 | -0.0642 | 0.655
COCCOC(=O)N1C(=O)[C@@]2(c3cc(C#Cc4ccc(OC)cc4)ccc31)[C@H](c1ccc(OCCO)cc1)N1[C@H](c3ccccc3)[C@H](c3ccccc3)OC(=O)[C@H]1[C@@H]2C(N)=O | 1.54 | 1.37 (inactive) | 1.87 (inactive) | 5.01 (inactive) | 1.64 | 1.37 (inactive) | 0.172 | 1.45 | 1.02 | 0.0593 | 1.27 | 0.654 | 0.608 | -0.372 (inactive) | 1.25 | 1.32 | 0.711 | 1.43 | 0.853 | 0.48
CCOc1cc(C(O)C2C=CC3C(=O)NC(=O)C3N2Nc2ccccn2)ccc1O (stereo not given) | -0.0438 | 0.128 (inactive) | 1.33 (inactive) | -0.0339 (inactive) | 0.394 | -0.977 (inactive) | -0.0708 | 0.195 | 0.0082 | -0.0947 | 0.38 | -0.0596 | -0.0156 | 1.12 (inactive) | 0.592 | 0.156 | 0.28 | 0.189 | 0.107 | 0.925
O=C1NC(=O)C2C1C=CC(C(O)c1ccc3c(c1)OCO3)N2Nc1ccc(Cl)cc1Cl (stereo not given) | 0.0405 | -3.53 (inactive) | -0.462 (inactive) | 0.142 (inactive) | 2.94 | -1.14 (inactive) | 0.15 | 0.132 | 0.361 | -0.108 | 0.981 | 0.849 | 1.06 | 0.889 (inactive) | 0.553 | -0.334 | 0.205 | 0.304 | -0.278 | 1.19
C=C(/C(=C/C[C@@H](OC(C)=O)c1ccccc1OCCO)c1cnc2ccccc2c1)C(C)C | 1.4 | -0.37 (inactive) | -1.11 (inactive) | -0.449 (inactive) | 0.885 | 0.575 (inactive) | -0.178 | 1.2 | 0.646 | -0.0439 | 0.85 | -0.0495 | 0.168 | -0.333 (inactive) | 1.22 | 0.312 | 0.038 | 1.15 | 0.331 | 1.7
